# Experimental data taken from the supplement of paper PMC10646978.
# ± gives the standard deviation.
# Experiments:
# Conditions in all cases: modulator concentration 10 µM
# [1] = tested on: RAW-Dual (murine macrophage reporter line); test: NF-kB reporter (SEAP) activity fold change vs agonist alone; higher = enhanced NF-kB activity
# In short: (§1)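 RAW-Dual murine macrophage reporter cells were seeded at 50 000 per well in 384-well plates and pre-incubated 1 hour at 37 °C with compound pin-transferred to 10 μM final. After 1 hour, a PRR agonist was added and cells incubated overnight. Supernatant NF-κB (SEAP, QUANTI-Blue, 620 nm absorbance) and IRF (Lucia luciferase, QUANTI-Luc, luminescence) signals were divided by the mean agonist-only control on the same plate to give fold change. Two replicate plates were averaged, with errors by propagation.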
# [2] = tested on: RAW-Dual (murine macrophage reporter line); test: IRF reporter (Lucia luciferase) activity fold change vs agonist alone; higher = enhanced IRF activity
# In short: as §1
# [3] = tested on: RAW-Dual (murine macrophage reporter line); test: viability score (confluency relative to resting cells, overnight) (fraction); higher = more viable, active = viable (0.7 or more)
# In short: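 Compound was added at a final 10 μM to RAW-Dual macrophages in 384-well plates and left overnight. Confluency was imaged with IncuCyte, and two masks were generated in IncuCyte software over all imaged wells. Each viability score is confluency relative to resting cells, and a compound met the cutoff only when both masks were above 70% of resting cells.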
# [4] = agonist: CpG ODN 1826 0.5 ug/mL
Compound,"NF-kB reporter [1, 4]",NF-kB reporter ([1]; agonist: LPS 0.1 ug/mL),NF-kB reporter ([1]; agonist: MPLA […]),IRF reporter ([2]; agonist: 3'3'-cGAMP 10 ug/mL),IRF reporter ([2]; agonist: LPS 0.1 ug/mL),IRF reporter ([2]; agonist: MPLA […]),viability score [3]
CC(C)(C)SCC(O)Cn1c2ccc(Br)cc2c2cc(Br)ccc21 (centres undefined),0.767 ± 0.06,0.846 ± 0.1,0.91 ± 0.098,0.844 ± 0.039,1.31 ± 0.079,1.4 ± 0.12,0.999 (active)
NC(=O)c1ncn(C2OC(CO)C(O)C2O)n1 (centres undefined),1.17 ± 0.089,1.16 ± 0.058,1.04 ± 0.03,1.02 ± 0.075,0.951 ± 0.11,0.922 ± 0.072,0.999 (active)
OCC(S)CS (centres undefined),0.949 ± 0.072,0.909 ± 0.059,0.988 ± 0.023,0.336 ± 0.034,0.84 ± 0.07,0.912 ± 0.081,0.994 (active)
CS(=O)(=O)C1CCN(C(=O)C2(c3ccccc3)CCOCC2)C1 (centres undefined),0.986 ± 0.11,1.04 ± 0.083,0.927 ± 0.047,0.977 ± 0.068,1 ± 0.087,1.03 ± 0.33,1.02 (active)
CCCCC1(C)OC(=O)C(=Cc2ccc(OC)c([N+](=O)[O-])c2)C(=O)O1 (centres undefined),0.994 ± 0.17,1.07 ± 0.11,0.951 ± 0.086,0.966 ± 0.038,1.16 ± 0.13,1.25 ± 0.15,1 (active)
COc1ccc(OC)c(-c2csc(NC(=O)Cc3ccc(F)cc3)n2)c1,0.902 ± 0.097,0.944 ± 0.069,1.12 ± 0.1,1.1 ± 0.078,1.2 ± 0.18,1.38 ± 0.36,0.998 (active)
CC(C)Cn1c(=O)n(C)c(=O)c2[nH]cnc21,1.41 ± 0.11,1.01 ± 0.055,1.08 ± 0.026,0.849 ± 0.049,0.88 ± 0.12,0.884 ± 0.21,0.983 (active)
CCOc1cccc2sc(=NC(=O)c3ccc(S(=O)(=O)N4CCOCC4)cc3)n(C)c12,0.991 ± 0.31,1.14 ± 0.16,0.989 ± 0.13,0.97 ± 0.025,1.06 ± 0.14,1.27 ± 0.15,0.995 (active)
CC(=O)N1CCc2ccc(NC(=O)C3(c4ccccc4)CCOCC3)cc2C1,0.91 ± 0.063,1 ± 0.082,1.4 ± 0.075,1.22 ± 0.06,1.28 ± 0.24,1.31 ± 0.54,0.979 (active)
CN1CCN(CC(=O)N2c3ccccc3C(=O)Nc3cccnc32)CC1.Cl.Cl,1.49 ± 0.35,1.03 ± 0.1,1.15 ± 0.077,0.96 ± 0.036,1.08 ± 0.12,1.06 ± 0.15,0.984 (active)
Br.Cc1ccc(-c2csc(N3N=C(c4ccc(F)cc4)CC3c3ccc(C(C)C)cc3)n2)cc1C (centres undefined),0.948 ± 0.083,1.01 ± 0.072,0.903 ± 0.088,0.824 ± 0.027,1.35 ± 0.14,1.13 ± 0.099,1 (active)
CN1CCN(c2nc3c(=O)[nH]cnc3n2C2OC(CO)C(O)C2O)CC1 (centres undefined),0.979 ± 0.11,1.03 ± 0.071,0.904 ± 0.084,1.01 ± 0.089,1.22 ± 0.082,1.08 ± 0.25,1.01 (active)
CC[C@@H]1C(=O)N(C)c2cnc(Nc3ccc(C(=O)N[C@H]4CC[C@H](N5CCN(CC6CC6)CC5)CC4)cc3OC)nc2N1C(C)C,0.553 ± 0.077,1.22 ± 0.31,4.21 ± 0.23,0.0547 ± 0.0068,0.0624 ± 0.0084,0.138 ± 0.012,0.018 (inactive)
CN1CCN(CCCN2c3ccccc3Sc3ccc(S(=O)(=O)N(C)C)cc32)CC1 [Prestw-149],0.413 ± 0.053,0.958 ± 0.052,1.82 ± 0.044,0.936 ± 0.051,0.851 ± 0.078,1.55 ± 0.16,0.149 (inactive)
O=C(COC(=O)c1ccc(Cl)c([N+](=O)[O-])c1)c1ccc(Cl)cc1,0.942 ± 0.072,0.978 ± 0.081,0.99 ± 0.093,0.929 ± 0.035,1.22 ± 0.18,1.36 ± 0.29,1.01 (active)
Cc1cc(O)c(C(C)C)cc1NC(=O)c1cc(C(C)(C)C)oc1C,1.22 ± 0.12,0.884 ± 0.083,1.76 ± 0.13,0.562 ± 0.025,0.998 ± 0.048,2.71 ± 0.29,0.797 (active)
COc1ccc2nc(NCCCn3ccnc3)sc2c1,0.921 ± 0.07,1.02 ± 0.11,1.04 ± 0.1,0.836 ± 0.034,1.15 ± 0.14,1.25 ± 0.2,0.985 (active)
Cc1noc(C)c1CN1CCC(C(F)(F)F)CC1.Cl,0.908 ± 0.048,0.947 ± 0.081,1.1 ± 0.066,1.09 ± 0.072,1.32 ± 0.29,1.6 ± 0.52,0.937 (active)
Cc1cccc(OCC(=O)Nc2cccc([N+](=O)[O-])c2)c1C,0.982 ± 0.16,1.17 ± 0.14,1.03 ± 0.11,0.947 ± 0.028,1.21 ± 0.23,1.24 ± 0.21,0.974 (active)
CC1=C(C)CC2C(=O)N(c3ccccc3C)C(=O)C2C1 (centres undefined),0.797 ± 0.064,0.889 ± 0.068,1.06 ± 0.12,0.982 ± 0.045,1.35 ± 0.078,1.33 ± 0.15,1.01 (active)
O=C(CN1CCN(c2ccccc2F)C1=O)N1CCCC(Oc2ccncn2)C1 (centres undefined),0.874 ± 0.21,0.941 ± 0.052,0.992 ± 0.092,0.507 ± 0.025,0.968 ± 0.15,1.13 ± 0.27,0.547 (inactive)
O=C(Nc1ccc(F)cc1)c1ccco1,0.904 ± 0.074,1.11 ± 0.12,1 ± 0.038,0.879 ± 0.15,1.03 ± 0.042,0.915 ± 0.11,0.996 (active)
CNC(CC(=O)O)C(=O)O (centres undefined),0.986 ± 0.073,1.08 ± 0.073,0.978 ± 0.028,0.943 ± 0.054,0.942 ± 0.094,0.948 ± 0.078,1 (active)
C[C@@H](O)[C@H]1C(=O)N2C(C(=O)O)=C(SCCNC=N)C[C@H]12 [Prestw-519],1.17 ± 0.11,0.986 ± 0.13,0.951 ± 0.036,0.981 ± 0.043,0.96 ± 0.044,0.928 ± 0.092,0.994 (active)
N#Cc1cc2c(nc1N1CC(Cn3nc(C4CC4)ccc3=O)C1)CCC2,1.44 ± 0.078,1.21 ± 0.099,1.63 ± 0.24,0.866 ± 0.12,1.03 ± 0.17,1.18 ± 0.34,0.946 (active)
Cc1cn2nc(C(=O)Nc3ccccc3N3CCN(C)CC3)cc2c(=O)[nH]1,0.685 ± 0.035,1.08 ± 0.11,0.864 ± 0.047,1.02 ± 0.052,1.26 ± 0.076,1.09 ± 0.098,0.941 (active)
COC(=O)c1cccc(Nc2nc(C=Cc3ccccc3)nc3ccccc23)c1,1.3 ± 0.12,1.28 ± 0.1,5.46 ± 0.19,0.658 ± 0.023,0.945 ± 0.14,5.98 ± 0.47,0.851 (active)
